The sequences below were run against ABHD8 (assay: pooled miR-30 sensor sort-seq; sequence = guide strand). Settings: shRNA.
Also: reference of the scale not given here.

Sequence	sensor-assay potency score (higher = more potent)
TTTAACAGCTGCTTCTCCTTGG	0.506
TTAACAGCTGCTTCTCCTTGGC	-0.231
TTTTCCACCAGCAACCGCCCAT	-0.43
TTTGCAGCTAGTGATGCGCTTC	-0.147
TTGACCTCTACAAAGGTGTAGC	-0.315
TTCGCTTCTTGGCATAGCGCTT	-0.977
TACAAAGGTGTAGCCATCGCTG	-0.814
TCACCTTGTGCACTAGGTCTGG	-0.472
AAACTTATCGTGCATGCCGTGG	-1.36
TTGCGGTACACGGTGATCCGGC	-0.925

These sequences were tested against ACACB in the same assay as above. Settings: shRNA.

Sequence	sensor-assay potency score (higher = more potent)
TTACTCTTGGTGATCGGCTTGG	0.104
TAAGAAAGCAACTCCATTCTTG	0.182
TTATCAGATCTTTCTTTCGGAA	-0.751
TTGTAAGCTGGATCGATCCTTC	-0.276
TAGAGGTATTCCACTGTCCCTG	-0.211
TATCACACACTTGTCGTAGTGG	0.451
TAATTTCTTGAGGTTCTCGGGG	-0.145
TTGATCTTGACCTCAGCCTGTA	0.316
TACATTTCTATGCACAGCGGGT	-1.13
TGTATCTGGACTCTCCTCCTTC	-0.0476
TTTGCTTCTGATTTACTCTTGG	0.795
TTTGTCTGCATACATTTCTATG	-1.38
TTTATCAGATCTTTCTTTCGGA	0.775
TTCAGTAGTGAATCCGCTGGGA	0.353
TTCGGTAACTGTCAACCTCTTC	-0.589
TTGGACTGTACGAATGTCCGTA	0.552
TTGTCATAAACATCTTCTGGGA	-0.671
TTCTCAAACACACACGTCTTAT	-1.28
TTCATGTAGGTGGTGTAGCTGT	-0.772
TTCTTGTCTTCTTTGGAGGGGG	-0.0633
TTGGATGTGTAGACCTCTCTTC	0.36
TACTTGTCTGAAAAGGATCGGG	0.16
TTTATCACACACTTGTCGTAGT	0.458

What follows are sequences tested against ACAD10 in the same assay as above. Settings: shRNA.

Sequence	sensor-assay potency score (higher = more potent)
TTTCTCCTTGAGGTCTTCGATC	-1.58
TAATCCTGAACTCCCTCTCTAT	-1.27
TTCCAGTCCATACACCGTCAGA	-1.34
TATGACATAGAAGCTGTCCTCC	1.02
AAGCACAGCTTGTAGATCCTAG	0.0767
TTGAGGTCTTCGATCAGTGGGG	-0.0648
TTTCATAATCCTGAACTCCCTC	-0.41

From the OligoGym collection
